# In the library only some 1.3% were active in any assay of this set; here they are far more common.
# Fam108B counter – blocks mouse Fam108B hydrolase in RBBP9 counter-screen | recombinant Fam108B, FP-Rh probe fluorescence polarization | inhibition, % at 9.51 µM | hit rate 0.33% among 300,000;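 active means inhibition above the screen mean inhibition plus 3 SD, computed separately per campaign, cut at about 18% in these data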;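 further: inhibitors lower polarization as less probe binds the enzyme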
# LYPLA2 inh – LYPLA2 (human) inhibition in PME1 counter-screen; O95372; recombinant LYPLA2, FP-Rh probe fluorescence polarization; inhibition, % at 5.9 µM; hit rate 0.38% among 320,000; AID 2177;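 active means inhibition above the screen-wide mean plus 3 SD, limit set per campaign, cut at about 26% in these data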;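 further: 0% = LYPLA2 with DMSO and 100% = wells lacking LYPLA2 enzyme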
# Target sequence (O95372 whole entry, looked up): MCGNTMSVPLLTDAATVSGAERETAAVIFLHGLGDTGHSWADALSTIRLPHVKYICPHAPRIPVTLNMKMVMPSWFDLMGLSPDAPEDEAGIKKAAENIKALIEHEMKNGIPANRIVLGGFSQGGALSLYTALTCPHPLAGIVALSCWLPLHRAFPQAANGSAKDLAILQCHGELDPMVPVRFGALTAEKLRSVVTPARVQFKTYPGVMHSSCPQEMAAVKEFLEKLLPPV
# PME-1 primary – PME-1 (human) inhibition | recombinant PME-1, FP-Rh probe fluorescence polarization | inhibition, % at 5.9 µM | hit rate 0.53% among 320,000 | AID 2130;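 active means inhibition above the campaign mean of all compounds plus 3 SD, cut at about 26% in these data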;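 further: competitive labeling of PME-1 active site by serine hydrolase directed probe; 0% = PME-1 with DMSO and 100% = wells lacking PME-1 enzyme; inhibitors block probe labeling so polarization falls and inhibition rises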
# LYPLA1 inh – counter-screen for PME1 inhibitors: inhibitors of human LYPLA1 | O75608 | recombinant LYPLA1, FP-Rh probe fluorescence polarization | inhibition, % at 5.9 µM | hit rate 0.16% among 320,000 | AID 2174;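 active means inhibition above the mean of all tested compounds plus 3 SD, set per campaign, cut at about 14% in these data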;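 further: inhibitors block serine hydrolase probe labeling of LYPLA1 so polarization falls; 0% = enzyme with DMSO and 100% = wells lacking LYPLA1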
# Target sequence (O75608 whole entry, looked up): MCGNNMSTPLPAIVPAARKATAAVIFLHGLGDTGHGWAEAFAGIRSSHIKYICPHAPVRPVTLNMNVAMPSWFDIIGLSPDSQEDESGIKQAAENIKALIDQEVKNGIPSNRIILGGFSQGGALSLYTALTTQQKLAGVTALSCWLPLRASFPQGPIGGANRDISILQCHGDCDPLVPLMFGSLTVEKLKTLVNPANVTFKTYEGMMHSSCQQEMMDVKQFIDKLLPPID
# PREPL inhibitor – inhibitors of human prolyl oligopeptidase-like enzyme PREPL. recombinant PREPL, fluorescence polarization activity-based probe. inhibition, % at 5.96 µM. hit rate 0.68% among 320,000. Q4J6C6; in the data active means inhibition above about 43%;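 further: 0% = enzyme with DMSO and 100% = wells lacking enzyme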
# LYPLA2 conf – counter-screen for PME1 inhibitors: confirmation of human LYPLA2 inhibitors; shares compounds with LYPLA2 inh; recombinant LYPLA2, FP-Rh probe fluorescence polarization; inhibition, % at 5.9 µM; hit rate 72% among 1,100;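 active means mean inhibition across replicates above the hit cutoff set in the primary screen, cut at about 26% in these data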;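 further: blocked labeling of the enzyme by serine hydrolase FP-Rh probe lowers polarization; 0% = enzyme with DMSO and 100% = wells lacking LYPLA2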
# LYPLA2 gel ABPP – inhibitors of human LYPLA2 | inhibition, % at 20 µM | shares compounds with LYPLA2 inh | rhLYPLA2 in mouse brain proteome, gel ABPP FP-Rh | hit rate 30% among 150 | AID 652029;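 active means inhibition of LYPLA2 enzyme probe labeling above about 50%, limit read from the data; inactive means inhibition below that limit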;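 further: loss of FP-Rh probe labeling of the LYPLA2 gel band measured as band density; 0% = DMSO only control band and 100% = blank gel background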
# Active calls of the source: *; . = no result shown.
SMILES,Fam108B counter,LYPLA2 inh,PME-1 primary,LYPLA1 inh,PREPL inhibitor,LYPLA2 conf,others
Nc1cc(=O)[nH]c(SCC(=O)Nc2cc(Cl)cc(Cl)c2)n1,-2,-5,-1,-1,-73,.,
CC(=O)N1CCCC(N2CCN(c3cccc(C(F)(F)F)c3)CC2)C1 (stereo not drawn),6,4,-6,1,16,.,
CC(=O)c1cccc(OCc2cc(C(=O)N3CCC(N4CCCCC4)CC3)no2)c1,2,-3,5,-2,1,.,
O=C(/C=C/c1ccc([N+](=O)[O-])cc1)N1CCN(Cc2ccccc2)CC1,-1,32*,4,5,15,39*,
COc1ccccc1Nc1ncc(C(=O)N2CCN(Cc3ccc(OC)c(OC)c3OC)CC2)c2ccccc12,0,46*,6,2,15,24,
Cc1cnc(C(=O)N2CCCC(N3CCN(c4cccc(C(F)(F)F)c4)CC3)C2)cn1 (stereo not drawn),-2,26*,2,2,9,26,
COc1ccccc1-n1cc(C(=O)NCC(=O)N2CCN(c3ccccc3)CC2)c2ccccc2c1=O,-1,37*,0,4,28,27*,
CCOc1cccc(/C=C/c2ccc3cccc(O)c3n2)c1OC,-7,-8,-6,-5,8,.,
COc1ccc(-c2cc(C(=O)N3CCN(c4ccc(F)cc4)CC3)no2)cc1OC,-1,39*,-5,3,-20,33*,
O=C(Cc1ccc(-n2c(=O)[nH]c3ccsc3c2=O)cc1)N1CCN(c2ccc(Cl)cc2)CC1,4,31*,-3,2,5,29*,
O=S(=O)(NCCCSc1ccccc1)c1ccccc1F,1,2,5,0,-11,.,
CCn1c(=O)[nH]c2cc(Cl)c(Cl)cc21,2,-4,0,-4,6,.,
O=[N+]([O-])c1cccc(N(CC2CO2)S(=O)(=O)c2ccccc2)c1 (stereo not drawn),-2,6,-3,-1,-7,.,
COC(=O)c1ccc(N2CCC(c3cc(-c4ccc(OC)cc4)n[nH]3)CC2)c([N+](=O)[O-])c1,-10,26*,-21,-11,28,26,
CC(Nc1ccc2ccccc2c1)C(=O)N/N=C/c1ccncc1 (stereo not drawn),.,-3,4,2,1,.,
CCCOc1ccc(-c2csc3ncn(Cc4ccc(C(=O)O)cc4)c(=O)c23)cc1,-2,30*,-8,-5,-4,33*,
CCC(=O)NC(=S)Nc1ccc(N2CCN(C(=O)c3ccc(Cl)cc3)CC2)cc1,4,29*,8,2,20,36*,
O=C(CN1CCN(c2ccc(Cl)cc2)CC1)NCc1ccccc1,12,7,20,3,-1,.,
CC(=O)c1ccc(N2CCN(C(=O)Nc3ccc(C(C)C)cc3)CC2)cc1,1,48*,5,3,6,42*,
COc1ccc(S(=O)(=O)Nc2ccc(S(=O)(=O)Nc3nc(C)cc(C)n3)cc2)cc1OC,1,-4,4,-1,23,.,
Oc1ccccc1-c1ccn[nH]1,.,.,.,.,-1,.,
CC(=O)Nc1ccc(S(=O)(=O)N(C)CC(=O)OCC(=O)N2CC(C)OC(C)C2)cc1 (stereo not drawn),3,1,9,4,5,.,
CCOC(=O)C1=C(CSc2nc(C)ccc2C#N)OC(N)=C(C#N)C1c1cccc(OC)c1OC (stereo not drawn),2,-4,-2,-6,3,.,
O=C1[C@@H]2Cc3c([nH]c4ccccc34)CN2C(=O)CN1CCCCCO,-3,30*,-11,-1,28,20,
Cc1noc(NS(=O)(=O)c2ccc(NC(=O)c3cc(=O)c4ccccc4o3)cc2)c1C,2,4,-2,2,2,.,
C=CCSC1=N/C(=C\c2ccc3c(c2)OCO3)C(=O)S1,9,5,-2,3,7,.,
O=C(c1cccc(Br)c1)N1CCN(c2cnn(-c3ccccc3)c(=O)c2Cl)CC1,2,28*,4,6,9,15,
CCOC(=O)C1CCN(C(=O)c2ccc(Oc3cc(Cl)cc(Cl)c3)o2)CC1,-2,27*,2,4,27,49*,
CC(=O)Nc1nc2cc3c(cc2s1)OCCO3,-1,0,-5,0,11,.,

# Screens from PubChem BioAssay.
